Test [1] addresses T1, Aspartate--tRNA(Asp/Asn) ligase (Mycobacterium tuberculosis (strain ATCC 25618 / H37Rv)) (UniProt P9WFW3).
T1 sequence (whole entry): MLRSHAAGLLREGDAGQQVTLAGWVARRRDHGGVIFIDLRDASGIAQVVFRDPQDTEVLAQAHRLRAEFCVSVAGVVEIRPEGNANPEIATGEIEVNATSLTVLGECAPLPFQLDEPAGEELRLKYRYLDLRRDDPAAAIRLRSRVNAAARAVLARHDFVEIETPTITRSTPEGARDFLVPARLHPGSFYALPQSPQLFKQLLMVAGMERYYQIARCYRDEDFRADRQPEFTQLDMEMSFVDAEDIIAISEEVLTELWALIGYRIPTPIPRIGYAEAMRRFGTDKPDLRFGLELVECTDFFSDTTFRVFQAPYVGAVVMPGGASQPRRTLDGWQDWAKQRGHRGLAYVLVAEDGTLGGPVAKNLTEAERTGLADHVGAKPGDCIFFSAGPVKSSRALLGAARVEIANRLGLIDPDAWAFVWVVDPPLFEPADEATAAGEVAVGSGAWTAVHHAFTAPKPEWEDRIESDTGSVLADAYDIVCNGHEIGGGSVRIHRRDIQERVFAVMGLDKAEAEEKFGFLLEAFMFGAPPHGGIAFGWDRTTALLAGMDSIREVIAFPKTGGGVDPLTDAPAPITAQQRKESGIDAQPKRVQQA
Description: Assay for Asp RNA synthetase-1 from Mycobacterium tuberculosis. The test is classed as functional. Further details: scale not given: direction of the effect not stated beside the values. As to conditions: 30 µM.

In test [2] the target is Shiga toxin 2 (Escherichia coli O157:H7) (UniProt P09385+P09386). Description: E. coli 0.157:H7 Shiga Toxin SOP - stx2 screening assay. More on the design: scale not given: direction of the effect not stated beside the values. As to conditions: 30 µM. The test is classed as functional.

For `O=C(COc1coc(CN2CCCCC2)cc1=O)NCc1ccccc1`, the figures for the Percent Effect in test [1] and in test [2] were 10.2% and -39.3%, respectively.
In the case of `Cc1[nH]c2ccccc2c1-c1ccnc(NC[C@H](O)CO)n1`, the figures for the Percent Effect in test [1] and in test [2] were 0.691% and -30.4%, respectively.
On the same counts, the results for `Cc1cc(C(=O)NCc2ccnc(N3CCN(C)CC3)c2)c(C)s1` are -3.03% and -30.4%.
With `c1sc(C2CCCC2)nc1CN1CCn2c(nnc2C2CC2)C1`, the Percent Effect in test [1] stood at 3.23%; in test [2], 27.9%.
For the compound `CCCS(=O)(=O)N1CCOCC2(CCN(c3ccccn3)C2)C1` (stereo not given), the figures for the Percent Effect in test [1] and in test [2] were -2.85% and -23.9%, respectively.
In the same order, the values of `COc1ccccc1OCC(=O)Nc1ncccc1OC(F)F` are 3.04% and -12%.
Regarding `O=C(NCc1cccnc1-n1cccn1)C1CC(=O)N(CC2CC2)C1` (stereo not given), the Percent Effect in test [1] is -2.05%; in test [2], 10.1%.
On the same counts, the results for `O=C(Cn1ccc2ccccc21)NCc1ccc(C(=O)O)cc1` are 5.27% and 6.55%.
For `O=C(c1ccc2c(c1)CCCC2)N1CCOCC1c1ncon1` (stereo not given), the results for the Percent Effect in test [1] and in test [2] were -2.09% and 0.194%, respectively.
On to `O=C1CC(c2ccccc2)C2(CCN(CC3CC3)CC2)N1` (stereo not given), for which the Percent Effect in test [1] was -1.66%; in test [2] it was -14.7%.
In the case of `CN(C)c1cc(C(=O)NCCc2n[nH]c(=O)[nH]2)ccn1`, the Percent Effect in test [1] was 0.719%; in test [2], -0.859%.
In the same order, the values of `Cc1cnc(NC(=O)c2ccc(-n3ncc(C#N)c3N)cc2)s1` are 0% and -13.3%.
In the same order, the values of `Cc1cc(NC(=O)CN2CCN(c3nccs3)C(C)C2)n(C)n1` (stereo not given) are 7.92% and 7.19%.
As to `CC(c1ccc(Cl)cc1)N1CCN(CCNS(C)(=O)=O)CC1` (stereo not given), the results for the Percent Effect in test [1] and in test [2] were 1.42% and -11.7%, respectively.
For `Cc1noc([C@@]23CCO[C@@H]2CCN(C(=O)C2CCOCC2)C3)n1`, the results for the Percent Effect in test [1] and in test [2] were 0.117% and -4.33%, respectively.
On the same counts, the results for `CCN(CCNC(=O)c1ccccc1OCCOC)C1CC1` are -0.655% and -72%.
In the same order, the values of `CO[C@H]1CO[C@@]2(CCCN(C(=O)C3=CCCCC3)C2)C1` are 8.41% and -11.8%.
On the same counts, the results for `COCC1CC2(CCN(Cc3cnn(C)c3)CC2)CN1C(C)C` (stereo not given) are 10.7% and -9.26%.
As for `c1cc(OCc2ccc3c(c2)OCCO3)ccc1CNC1CC1`, the Percent Effect was -1.05% in test [1] and -54.3% in test [2].
On the same counts, the results for `COc1ccccc1OCc1cc(C(=O)N2CC=CC2C(C)C)n[nH]1` (stereo not given) are -0.752% and 15.8%.
In the same order, the values of `CNS(=O)(=O)Cc1ccc(CNC(=O)Nc2cccnc2)cc1` are -0.514% and -38.8%.
`O=C(CCc1cscn1)N1CCCC1c1noc(C2CC2)n1` (stereo not given): the results for the Percent Effect in test [1] and in test [2] were -1.43% and 22.4%, respectively.
In the same order, the values of `Cc1nc(C)n(CC2CCCN(CC(=O)Nc3nncs3)C2)n1` (stereo not given) are -4.19% and 25.6%.
On the same counts, the results for `O=C1CC(c2ccc(C(=O)O)cc2)c2ncn(-c3cccc(F)c3)c2N1` (stereo not given) are 7.81% and -17.3%.
For `COCCN1CC(C(=O)NCc2ccnc(-n3cccn3)c2)CC1=O` (stereo not given), the Percent Effect is -0.544% in test [1] and -36.8% in test [2].
In the case of `CC(C)Cc1noc(CN2CCN(C(=O)c3cccc(F)c3)CC2)n1`, the figures for the Percent Effect in test [1] and in test [2] were -0.41% and -17.7%, respectively.
In the same order, the values of `Cc1ccc([C@@H]2CN(S(=O)(=O)N(C)C)C[C@H]2N(C)C)cc1` are 2.81% and 5.3%.
In the same order, the values of `O=C(Cn1cc(-c2ccccc2)ncc1=O)Nc1nnc[nH]1` are -0.342% and 6.34%.
For the compound `CCC1CCCN(C(=O)Cc2csc(-c3ncccn3)n2)C1` (stereo not given), the Percent Effect in test [1] was 0.456%; in test [2], -14.8%.
Take `Cn1c(CC2CCS(=O)(=O)C2)nnc1SCCOc1cccc(Cl)c1` (stereo not given): the Percent Effect in test [1] was 2.13%; in test [2] it was -13%.
On the same counts, the results for `Cc1nc(N2CCN(C(=O)c3ccc(O)cc3)CC2)c2cnn(C)c2n1` are -1.05% and 3.77%.
Turning to `O=C(NCCc1cccnc1)N1CCCC1c1ccsc1` (stereo not given), the Percent Effect in test [1] was -2.72%; in test [2] it was 1.93%.
On the same counts, the results for `Cn1cnc2c1CCN(Cc1nc(-c3ccsc3)no1)C2` are -8.92% and -33%.
Consider `CCc1ccc(-n2c(=O)[nH]c3nc(N4CCSCC4)ncc3c2=O)cc1`, for which the Percent Effect is 15.3% in test [1] and -13.5% in test [2].
In the case of `CSc1nccn1-c1cccc(C(=O)NCC2CC2)c1`, the Percent Effect was determined as 4.07% in test [1] and 32% in test [2].
In the same order, the values of `CCc1nc(C2CCCN2CC(=O)Nc2sc(C)c(C)c2C)no1` (stereo not given) are 0.212% and 8.78%.
For the compound `COCCN1CCN(CCCS(=O)(=O)c2ccccc2)CC1C` (stereo not given), the Percent Effect in test [1] was -4.25%; in test [2], -5.54%.
In the same order, the values of `CCc1nc(C2CCCN2C(=O)c2ncoc2CC)no1` (stereo not given) are -3.37% and 4.73%.
In the same order, the values of `COCCNS(=O)(=O)c1cccc2c1CN(C(=O)c1ccccc1)CC2` are -2.79% and -27.5%.
On the same counts, the results for `Cc1noc(C)c1CN(C)C(=O)c1ccc(NC2CC2)nc1` are 5.06% and 26.3%.
As for `Clc1ccc(-n2cc(CNC3CCc4ncnn4C3)cn2)cc1` (stereo not given), the Percent Effect in test [1] is -5.31%; in test [2], -39.9%.
Turning to `CN(C)c1cc(CNC(=O)c2ccc(=O)[nH]n2)ccn1`, the Percent Effect in test [1] is -3.92%; in test [2] it was -29.1%.
Take `COC(=O)[C@H](C)NC(=O)c1cc(-c2cccc(Cl)c2)no1`: the Percent Effect in test [1] is 0.419%; in test [2], 5.33%.
In the same order, the values of `Cn1cc(N2CC3(CCN(Cc4cccs4)CC3)OCC2=O)cn1` are -0.729% and -20.1%.
`COc1ccc(CN2C[C@H]3CC[C@](O)(c4ccc(C)cn4)[C@H]3C2)c(F)c1`: the Percent Effect was determined as 2.93% in test [1] and 14.7% in test [2].
Take `CCc1noc(CN2CCCC2c2noc(C3CC3)n2)n1` (stereo not given): the Percent Effect in test [1] came to 0.459%; in test [2], 12.9%.
For `CN(C)S(=O)(=O)N1CC[C@]2(C[C@H](Oc3cccnc3)CO2)C1`, the Percent Effect was 9.53% in test [1] and -27.2% in test [2].
With `N#Cc1ccc(C(=O)N2CCC3(CC2)C(=O)Nc2ccccc23)cn1`, the Percent Effect is 6.62% in test [1] and 1.52% in test [2].
In the same order, the values of `CCOCC(O)CN1CCN(C(=O)CC(C)(C)C)CC1` (stereo not given) are -3.73% and 14.9%.
For the compound `Cc1cccnc1CN(C)CC1(O)CCCN(CC2CCCCC2)C1=O` (stereo not given), the values for the Percent Effect in test [1] and in test [2] were -0.871% and 2.24%, respectively.

The values are drawn from ChEMBL document CHEMBL3988442, “University of Dundee, Small-Polar-MMV Screening Library” (2021).
